We go through three compounds from paper PMC11062922 (Nature Chemical Biology, 2023).

Common to all, as to parameters: species or system human, MV4-11 + K-562 + COLO205 + SK-N-BE2 + OVCAR-8
Assay [1] concerns CIT. Conditions: read-out: apparent Kd, n = 1.
Assay [2] deals with CSNK1A1. Conditions: read-out: apparent Kd, n = 1.
Assay [3] deals with CSNK1D. Conditions: read-out: apparent Kd, n = 1.
For assay [4], the system named is CSNK1E. Conditions: read-out: apparent Kd, n = 1.
Assay [5] has as its system DDR1. Conditions: read-out: apparent Kd, n = 1.
Assay [6] relates to MAPK11. Conditions: read-out: apparent Kd; compound concentrations:100 nM and 1000 nM (sheet 'Samples'); n = 1.
The subject of assay [7] is MAPKAPK2. Conditions: read-out: apparent Kd, n = 1.
Assay [8] concerns NLK. Conditions: read-out: apparent Kd, n = 1.
In assay [9] the test system is PRKCA. Conditions: read-out: apparent Kd; compound concentrations:100 nM and 1000 nM (sheet 'Samples'); n = 1.
The test system of assay [10] is PRKD2. Conditions: read-out: apparent Kd; compound concentrations:100 nM and 1000 nM (sheet 'Samples'); n = 1.
In assay [11] the test system is PRKD3. Conditions: read-out: apparent Kd; compound concentrations:100 nM and 1000 nM (sheet 'Samples'); n = 1.
Assay [12] relates to RIPK2. Conditions: read-out: apparent Kd, n = 1.
In assay [13] the test system is SIK3. Conditions: read-out: apparent Kd; compound concentrations:100 nM and 1000 nM (sheet 'Samples'); n = 1.
In assay [14] the test system is TNIK. Conditions: read-out: apparent Kd; compound concentrations:100 nM and 1000 nM (sheet 'Samples'); n = 1.
Assay [15] relates to DDR2. Conditions: read-out: apparent Kd; compound concentrations: 100 nM and 1000 nM (sheet 'Samples'), CATDS: 5.6437798094111098E-2; n = 1.
The test system of assay [16] is MAPK10. Conditions: read-out: apparent Kd; compound concentrations: 100 nM and 1000 nM (sheet 'Samples'), CATDS: 4.9775918057440499E-2; n = 1.
Assay [17] relates to MAPK14. Conditions: read-out: apparent Kd; compound concentrations: 100 nM and 1000 nM (sheet 'Samples'), CATDS: 0.14251472882722499; n = 1.
The test system of assay [18] is MAPK9. Conditions: read-out: apparent Kd; compound concentrations: 100 nM and 1000 nM (sheet 'Samples'), CATDS: 6.3726988892981506E-2; n = 1.
Assay [19] has as its system CDKL5. Conditions: read-out: apparent Kd; compound concentrations: 100 nM and 1000 nM (sheet 'Samples'), CATDS: 6.7048972560418404E-2; n = 1.
For assay [20], the system named is CLK1. Conditions: read-out: apparent Kd; compound concentrations: 100 nM and 1000 nM (sheet 'Samples'), CATDS: 9.1245201473329901E-2; n = 1.
Assay [21] concerns CLK4. Conditions: read-out: apparent Kd; compound concentrations: 100 nM and 1000 nM (sheet 'Samples'), CATDS: 8.9493688970087706E-2; n = 1.
In assay [22] the test system is DYRK1A. Conditions: read-out: apparent Kd; compound concentrations: 100 nM and 1000 nM (sheet 'Samples'), CATDS: 7.8911513629173299E-2; n = 1.
The subject of assay [23] is MAPK8. Conditions: read-out: apparent Kd; compound concentrations: 100 nM and 1000 nM (sheet 'Samples'), CATDS: 6.0987882625533299E-2; n = 1.
For assay [24], the system named is MELK. Conditions: read-out: apparent Kd; compound concentrations: 100 nM and 1000 nM (sheet 'Samples'), CATDS: 6.0030175657403803E-2; n = 1.
For assay [25], the system named is NQO2. Conditions: read-out: apparent Kd; compound concentrations: 100 nM and 1000 nM (sheet 'Samples'), CATDS: 6.6170323393418801E-2; n = 1.
For assay [26], the system named is RIOK2. Conditions: read-out: apparent Kd; compound concentrations: 100 nM and 1000 nM (sheet 'Samples'), CATDS: 9.8324164530309899E-2; n = 1.
The subject of assay [27] is TGFBR2. Conditions: read-out: apparent Kd; compound concentrations: 100 nM and 1000 nM (sheet 'Samples'), CATDS: 8.1907636331175093E-2; n = 1.
Setting [28] is: compound concentrations:100 nM and 1000 nM (sheet 'Samples').

Structures are written as SMILES. Read-outs that look alike come from different tables or passages of the source.

For `Cl.Nc1nccc(-c2c(-c3ccc(F)cc3)ncn2C2CCNCC2)n1` [SB-220025-A], the potency estimated from few doses in assay [1] (setting [28]) was 0.815 µM; in assay [2] (setting [28]) it was 0.0198 µM; in assay [3] (setting [28]) it was 0.00163 µM; in assay [4] (setting [28]) it was 0.00251 µM; in assay [5] (setting [28]), 1.35 µM; in assay [6], 0.689 µM. The potency estimated from few doses in [7] (setting [28]) is 0.00323 µM; in assay [8] (setting [28]) it was 0.324 µM; in assay [9], 2.37 µM; in assay [10], 0.956 µM; in assay [11] it was 1.42 µM; in assay [12] (setting [28]), 0.0683 µM. Moreover, the potency estimated from few doses in assay [13] is 1.14 µM; in assay [14], 1.61 µM.

In the case of `Nc1nccc(-c2c(-c3ccc(F)cc3)ncn2C2CCN(CC(F)(F)F)CC2)n1` [SB-236560], the potency estimated from few doses was 0.168 µM in assay [1] (compound concentrations: 100 nM and 1000 nM (sheet 'Samples'), CATDS: 7.9772232901770906E-2); 0.514 µM in [2] (compound concentrations: 100 nM and 1000 nM (sheet 'Samples'), CATDS: 5.74682899523659E-2); 0.0413 µM in assay [3] (compound concentrations: 100 nM and 1000 nM (sheet 'Samples'), CATDS: 0.160108926806518); 0.0877 µM in assay [4] (compound concentrations: 100 nM and 1000 nM (sheet 'Samples'), CATDS: 0.10532594591196801); 0.191 µM in [5] (compound concentrations: 100 nM and 1000 nM (sheet 'Samples'), CATDS: 7.6072029759196497E-2); 0.559 µM in assay [15]. The potency estimated from few doses in assay [16] was 1.15 µM; in assay [17], 0.05 µM; in [18] it was 0.338 µM; in assay [7] (compound concentrations: 100 nM and 1000 nM (sheet 'Samples'), CATDS: 0.17165135235048001), 0.0371 µM; in assay [8] (compound concentrations: 100 nM and 1000 nM (sheet 'Samples'), CATDS: 9.0409575218607804E-2), 0.123 µM; in assay [12] (compound concentrations: 100 nM and 1000 nM (sheet 'Samples'), CATDS: 0.128634977422559), 0.0598 µM.

Regarding `FC(F)(F)CNc1nccc(-c2cnn3ncccc23)n1` [GW683003X], the potency estimated from few doses is 1.22 µM in assay [19]; 0.572 µM in [20]; 0.596 µM in [21]; 1.01 µM in assay [2] (compound concentrations: 100 nM and 1000 nM (sheet 'Samples'), CATDS: 7.1676757807884198E-2); 0.117 µM in assay [3] (compound concentrations: 100 nM and 1000 nM (sheet 'Samples'), CATDS: 0.23797441251711701); 0.176 µM in assay [4] (compound concentrations: 100 nM and 1000 nM (sheet 'Samples'), CATDS: 0.17923780337449699). For the same compound, the potency estimated from few doses is 0.792 µM in assay [22]; 1.65 µM in assay [23]; 1.74 µM in assay [24]; 1.27 µM in assay [25]; 0.491 µM in [26]; 0.726 µM in [27].
